Reference: PubChem BioAssay AID602385 (Sanford-Burnham Center for Chemical Genomics, 2012)
In all, about 2,300 compounds went through this assay and about 180 (7.8%) were called active.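 How the source made its calls: active means average inhibition of at least 30% in the single-concentration confirmation test; inactive means the rest.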 The list is a sample of the results.

target: DNA (cytosine-5)-methyltransferase 1 (Homo sapiens) (UniProt P26358); test: inhibition of human DNMT1, hit confirmation – biochemical, molecular beacon, fluorescence, single concentration (AID 602385); conditions: DNMT1 molecular beacon HinP1I cleavage, at 10 µM, stronger effect = higher value
Sequence (P26358 504-1616 limits assumed): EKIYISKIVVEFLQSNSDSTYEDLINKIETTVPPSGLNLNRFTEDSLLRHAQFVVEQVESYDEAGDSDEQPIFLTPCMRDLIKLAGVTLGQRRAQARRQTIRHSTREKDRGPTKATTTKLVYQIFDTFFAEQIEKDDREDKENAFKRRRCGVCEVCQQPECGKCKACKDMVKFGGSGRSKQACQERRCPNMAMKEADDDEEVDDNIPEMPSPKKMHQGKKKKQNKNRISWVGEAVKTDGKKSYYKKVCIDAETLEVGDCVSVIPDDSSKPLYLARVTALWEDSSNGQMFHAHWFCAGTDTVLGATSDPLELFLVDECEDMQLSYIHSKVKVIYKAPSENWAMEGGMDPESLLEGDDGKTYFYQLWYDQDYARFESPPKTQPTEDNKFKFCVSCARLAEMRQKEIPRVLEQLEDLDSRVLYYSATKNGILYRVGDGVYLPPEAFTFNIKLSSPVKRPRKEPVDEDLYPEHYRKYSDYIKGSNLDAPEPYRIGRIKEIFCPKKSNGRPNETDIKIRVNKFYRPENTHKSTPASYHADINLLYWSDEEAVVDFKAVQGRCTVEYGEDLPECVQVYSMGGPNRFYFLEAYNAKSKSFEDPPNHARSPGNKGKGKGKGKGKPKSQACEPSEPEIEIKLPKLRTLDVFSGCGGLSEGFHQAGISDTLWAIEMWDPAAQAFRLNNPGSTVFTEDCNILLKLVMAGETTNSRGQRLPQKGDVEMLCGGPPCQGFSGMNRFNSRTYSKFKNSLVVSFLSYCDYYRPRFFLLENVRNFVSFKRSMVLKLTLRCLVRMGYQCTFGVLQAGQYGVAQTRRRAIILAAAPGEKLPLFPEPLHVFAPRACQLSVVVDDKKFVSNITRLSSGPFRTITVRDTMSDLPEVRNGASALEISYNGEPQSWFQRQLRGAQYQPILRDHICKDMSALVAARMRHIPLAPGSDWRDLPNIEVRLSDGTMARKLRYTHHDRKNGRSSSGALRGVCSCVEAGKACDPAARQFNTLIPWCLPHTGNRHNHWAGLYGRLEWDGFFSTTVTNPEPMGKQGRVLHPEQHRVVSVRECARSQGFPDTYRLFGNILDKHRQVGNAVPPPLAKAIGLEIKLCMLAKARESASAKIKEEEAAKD

inhibition, inactive:
NNc1cccc(C=Cc2ccccc2)cc1=O 1.25%
Cc1ccc(-c2cc(C(=O)NCc3cn(C)nc3C)c3cc(Br)ccc3n2)cc1 8.12%
COc1ccc2c(c1)c(=O)c(C(=O)c1ccc(Cl)cc1)cn2CC(=O)Nc1ccc(F)cc1 0.08%
c1ccc2cc3c(NCCN4CCOCC4)ccnc3cc2c1 23.4%
COc1ccc2sc(-c3ccc(S(C)(=O)=O)cc3)c(-c3ccc(C(N)=O)cc3)c2c1 2.28%
CCN1C(=O)c2cccc3c(N)ccc1c23 2.42%
C=C(C)C(=O)Nc1cccc(C2=NOC3(C2)C[C@H](C(N)=O)N(C(=O)C(c2ccccc2)c2ccccc2)C3)c1 (stereo partly drawn) 20.2%
CC1(C(=O)NS(=O)(=O)c2ccccc2)CCN1C(=O)C/C=C/c1ccccc1 (stereo not drawn) 0.79%
Cc1ccc2[nH]c(=O)c(-c3nc4c(C)cccn4c3NCc3ccco3)cc2c1 -1.18%
O=C(COc1ccc([N+](=O)[O-])cc1)Nc1ccc(N2CCCC2)cc1 6.61%
O=C(c1ccc(CS(=O)(=O)c2ccccc2)o1)N1CCN(c2ccccc2)CC1 0.25%
CCOC(=O)/C(C#N)=C/c1ccc(OCC(=O)Nc2ccccc2)c(OC)c1 4.96%
O=C(Nc1cccc(F)c1)c1cc(-c2ccco2)nc2ccccc12 1.53%
Cc1ccc(-c2nnc(-c3ccc(NC(=O)c4cccs4)cc3)o2)cc1 3.86%
Oc1c(C(c2ccco2)N2CCC3(CC2)OCCO3)sc2ncnn12 (stereo not drawn) 1.28%
CN(CCOc1ccccc1)C(=O)c1cc(-c2ccco2)nc2ccccc12 3.76%
CSc1ccc(CNC(=O)c2ccc(NC(=O)C3=CSCCO3)cc2)cc1 5.27%
O=C(CCNC(=O)c1ccccc1)NN=Cc1ccc(Br)o1 2.65%
CCCCCCc1cc2cc(-c3nnc(-c4ccccc4)o3)c(=O)oc2cc1O 1.72%
O=C(CCS(=O)(=O)c1ccc(Br)cc1)NCCc1ccc(Cl)cc1 3.33%
COc1ccc(OCC(=O)NNC(=O)c2ccc(-c3ccccc3)cc2)cc1 1.62%
Cc1cc(O)c(C(=O)/C=C/c2c(F)c(F)c(F)c(F)c2F)c(=O)o1 15.6%
COc1ccc(/C=C2\SC(=N)N(c3ccc(F)cc3)C2=O)cc1 -0.37%
c1coc(-c2nc3nc4ccccc4n3nc2-c2ccco2)c1 0.83%
CC(=O)Nc1ccccc1Sc1ccc2c3c(cccc13)C(=O)N(c1ccc(C)cc1)C2=O 1.49%
COc1ccc(CC(=O)Nc2ccc(-c3nnc(-c4ccccc4)o3)cc2)cc1 3.13%
Cc1ccc(N=C2NC(=O)/C(=C/C=C/c3ccco3)S2)cc1C 10.4%
C=CCn1c(=NC(=O)c2ccc(S(=O)(=O)N3CCCC3)cc2)sc2cc(NC(C)=O)ccc21 1.72%
Cc1nnc(N/N=C/c2cccs2)[nH]c1=O 2.68%
Cc1ccccc1-n1cc(CNC(=O)CC2C(=O)NCCN2C/C=C/c2ccccc2)cn1 (stereo not drawn) 0.15%
COc1ccc(C(=O)OCC(=O)Nc2cccc(C(C)=O)c2)cc1OC 5.6%
COc1ccc(NC(=O)CCn2ccnc2)c(OC)c1 3.76%
N#Cc1ccccc1CN1C(=O)S/C(=C/c2cccn2-c2cccc(C(=O)O)c2)C1=O 12.5%
COc1ccc(C(=O)/C=C/c2ccc(-c3ccccc3)cc2)cc1CSCC(=O)O 28.4%
C=Cc1ccc(C(=O)N2CCCC(CCC(=O)N3CCN(c4ccccn4)CC3)C2)cc1 (stereo not drawn) 1.51%
CC(=O)Nc1ccc(SCC(=O)NC(=O)c2ccc(Cl)cc2)cc1 2.15%
CCCCNC(=O)CCn1c(=O)c2ccccc2n(Cc2cc(C)ccc2C)c1=O 2.63%
CCOc1cc(NC(=O)c2ccco2)c(OCC)cc1NC(=O)COc1ccccc1 0.94%
O=C(NNc1ccccn1)c1ccc(Cl)nc1 0.99%
CC(C)(C)N(Cc1ccccc1)C(=O)c1ccncc1 0.76%
O=C(Nc1cccc(-c2nc3ccccc3[nH]2)c1)c1ccc(C(=O)Nc2cccc(-c3nc4ccccc4[nH]3)c2)cc1 7.67%
Cc1ccc2cc(C)c(N3CCC(C)CC3)nc2c1 1.43%
O/N=C1\CC2(Cc3nonc31)OCCO2 2.08%
Cc1onc(-c2ccccc2)c1C(=O)Nc1ccccc1C#N 1.14%
CCC/C=C(\CCC)C(NC(=O)Cc1ccccc1)c1ccc(C(=O)OC)cc1 (stereo not drawn) 1.76%
CS(=O)(=O)c1ccc2c(c1)SC1=NC(=O)/C(=C/c3ccco3)C(=N)N12 16.9%
O=C(Oc1ccc(-c2nc(-c3ccccn3)no2)cc1)c1ccccc1 29%
COc1ccc2[nH]c(=O)c(-c3noc(-c4ccc(F)cc4)n3)cc2c1 0.63%
Nc1cc2c(cc1Br)-c1ccc(F)cc1C2=O -0.64%
COc1cccc(C(=O)Nc2ccc(N3CCCC3)cc2)c1 20.5%
CCc1nn(-c2cc(Oc3cccc4ccccc34)nc(-c3ccccc3)n2)c(N)c1C#N -0.43%
Cc1cc2nc(-c3ccco3)c(Cc3cccc(F)c3)n2c(C)c1Br 7.28%
O=C(COC(=O)CCC(=O)c1cccs1)NCc1ccco1 3.72%
O=C(Cn1nnc(-c2ccccc2)n1)N/N=C/c1ccc(-c2ccc(Cl)cc2)o1 2.46%

inhibition, active:
CCOC(=O)C(NC(=O)CC(C)C)(Nc1sc2c(c1C(N)=O)CCCC2)C(F)(F)F (stereo not drawn) 38.7%
NC(CSC(c1ccccc1)(c1ccccc1)c1ccc(-c2ccccc2)cc1)C(=O)O (stereo not drawn) 30.5%
Cc1ccc(/C=C/C(=O)Nc2ccc([N+](=O)[O-])c(NC(=O)/C=C/c3ccc(C)o3)c2)o1 40.8%
Cc1ccccc1NC(=O)CN1C(=O)N/C(=C\c2cccn2-c2cccc(C(=O)O)c2)C1=O 34.7%
